A number with no mark means an inactive call. The rule behind the calls is not given here.
Assay: blockers of DNA damage checkpoint Chk1 activation – imaging, HeLa, hydroxyurea, phospho-Chk1 antibody, percent positive cells, primary screen (AID 1186)
Details: hydroxyurea-induced phospho-Chk1 immunofluorescence imaging, higher = more signal

Compound | z-score
C=C(CCCC)C(=O)CC[C@H](OC(C)=O)c1ccccc1OCCO | -0.384
O=C1O[C@H](c2ccccc2)[C@H](c2ccccc2)N2[C@H]1[C@@H](C(=O)N1CCN(c3ncccn3)CC1)[C@]1(C(=O)Nc3ccccc31)[C@H]2c1ccc(O)cc1 | 0.746
CO[C@H]1O[C@H](CO)[C@@H](OC(=O)Nc2ccccc2)[C@@H]2OC(=O)[C@H](Cc3ccccc3)C/C=C/C[C@@H](Cc3ccccc3)C(=O)O[C@@H]12 | -0.62
C=CCNC(=O)[C@@H]1[C@H]2C(=O)O[C@H](c3ccccc3)[C@H](c3ccccc3)N2[C@H](c2ccc(O)cc2)[C@@]12C(=O)Nc1ccc(C#CC3(O)CCCCCC3)cc12 | -0.326
C=CCC(OC(C)=O)[C@@H]1[C@@H](N(Cc2ccc(-c3cccc(C(F)(F)F)c3)o2)C(=O)Cc2ccc(F)cc2)c2cc(OCCCO)ccc2N1C(=O)c1ccc2ccccc2n1 (some centres undefined) | 0.918
CO[C@H]1O[C@H](CO)[C@@H](OC(=O)Nc2ccc(C(F)(F)F)cc2)[C@H](OC(=O)Nc2ccccc2-c2ccccc2)[C@@H]1OC(=O)Nc1ccccc1-c1ccccc1 | 0.206
CCCCC(=C=CC[C@H](O)c1ccc(OCCO)cc1)C[C@H](O)c1ccccn1 | 0.203
NC(=O)[C@@]1(CCS(=O)(=O)c2ccccc2)COC(c2ccc(OCCCO)cc2)=N1 | -0.511
CC(=O)NCCCC[C@@H]1NC(=O)[C@@H]2C[C@H](C(=O)NCCCCCC[N+](C)(C)C)[C@H](c3ccc(O)cc3)N2C1=O | 0.956
O=C1C2C=CC(C(O)c3cccc(O)c3)N(Nc3ccccc3F)C2C(=O)N1c1ccccc1 (centres undefined) | -0.388
COCCOC(=O)N1C(=O)[C@@]2(c3cc(C#CCCO)ccc31)[C@H](C(=O)N1CCN(c3ncccn3)CC1)[C@H]1C(=O)O[C@H](c3ccccc3)[C@H](c3ccccc3)N1[C@@H]2c1ccc(O)cc1 | -0.416
COc1cccc(OC)c1C(=O)O[C@H]1[C@@H]2OC(=O)[C@H](Cc3cccc(Br)c3)C/C=C/C[C@@H](Cc3cccc(Br)c3)C(=O)O[C@H]2[C@@H](OC)O[C@@H]1CO | 0.0558
COc1ccc([Si](C)(C)[C@@H]2[C@@H](CCO)O[C@]3(C(=O)N(Cc4ccccc4)c4ccc(N5C(=O)c6ccccc6Oc6ccccc65)cc43)[C@H]2C)cc1 | -0.83
CC(C)CNC(=O)[C@@H]1c2ccccc2C(=O)N(CC23CC4CC(CC(C4)C2)C3)[C@H]1c1ccc(CO)cc1 | -0.282
C=C(COC)/C(=C/C[C@H](OC(=O)c1ccncc1)c1cccc(OCCO)c1)c1cnc2ccccc2c1 | 0.321
CN1C(=O)C2C=CC(C(O)c3ccc(-c4ccccc4)s3)N(Nc3ccccc3)C2C1=O (centres undefined) | -0.11
COc1ccc(NC(=O)O[C@H]2[C@H](OC(=O)Nc3ccc4c(c3)OCO4)[C@H](OC(=O)Nc3ccc4c(c3)OCO4)[C@@H](OC)O[C@@H]2CO)cc1 | -0.246
C=CCOC(=O)[C@H]1[C@@H]2C(=O)O[C@@H](c3ccccc3)[C@@H](c3ccccc3)N2[C@@H](c2ccc(OCCOC(=O)[C@H]3C[C@H]4C(=O)NCC(=O)N4[C@H]3c3ccc(O)cc3)cc2)[C@]12C(=O)Nc1ccc(I)cc12 | -1.06
COCCOC(=O)N1C(=O)[C@@]2(c3cc(C#CC4=CCCCC4)ccc31)[C@H](C(=O)N1CCN(c3ncccn3)CC1)[C@H]1C(=O)O[C@H](c3ccccc3)[C@H](c3ccccc3)N1[C@@H]2c1ccccc1OCCO | -0.274
C=C(COC)C(=O)CC[C@@H](OC(C)=O)c1ccc(OCCO)cc1 | 0.0887
O=C1C2C=CC(C(O)c3ccc([N+](=O)[O-])cc3)N(Nc3ccccc3)C2C(=O)N1c1ccccc1 (centres undefined) | 0.226
COCCCNC(=O)[C@@H]1c2ccccc2C(=O)N(C2CCCCC2)[C@H]1c1ccc(CO)cc1 | 0.226
C=CCN1C(=O)[C@]2(O[C@H](CCO)[C@@H]([Si](C)(C)c3ccc(OC)cc3)[C@@H]2C)c2ccccc21 | -1.17
C=CCC(OC(C)=O)[C@@H]1[C@@H](N(Cc2cc3ccccc3o2)C(=O)Cc2ccc(OC)cc2)c2cc(OCCCO)ccc2N1C(=O)Cc1ccc2ccccc2c1 (some centres undefined) | 0.405

From PubChem BioAssay
